Here are results for 17 compounds from PubChem BioAssay.

A short description of assay [1]: resazurin metabolic signal in HepG2 cells – cell-based, resazurin fluorescence, 24 h, PK04 Diversity Set, profiling panel (AID 1172). Note: test concentration not given here. To be noted: HepG2 viability, higher = more signal. For orientation: Alamar Blue is a resazurin reagent that responds to reducing activity.
The nature of assay [2]: budding yeast growth changes without added modifier – OD600, strain BY4716, 24 h, basal condition, primary screen (AID 1173). The settings on record: S. cerevisiae BY4716 growth, OD600, 24 h; higher = more signal, called active from +8 up or from −8 down.
Assay [3] in a line: viability profiling in MM1S myeloma cells – cell-based, resazurin fluorescence, basal, 24 h, PK04 Diversity Set, profiling panel (AID 1174). Note: test concentration not given here. The settings on record: higher = more signal, called active from +8 up or from −8 down.
For assay [4], the target named is Dihydroorotate dehydrogenase (quinone), mitochondrial (Plasmodium falciparum (isolate 3D7)) (UniProt Q08210). As to the kind of experiment: inhibition of P. falciparum DHODH – biochemical, C-terminal His tag, absorbance 600 nm, primary screen (AID 1175).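 Note: recombinant parasite enzyme with a five histidine tag at its C terminus; test concentration not given here.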 To be noted: PfDHODH enzyme, DCIP absorbance 600 nm; higher = more signal, called active from +8 up or from −8 down.
Chain of Dihydroorotate dehydrogenase (quinone), mitochondrial (Plasmodium falciparum (isolate 3D7)) (Q08210 whole entry, looked up): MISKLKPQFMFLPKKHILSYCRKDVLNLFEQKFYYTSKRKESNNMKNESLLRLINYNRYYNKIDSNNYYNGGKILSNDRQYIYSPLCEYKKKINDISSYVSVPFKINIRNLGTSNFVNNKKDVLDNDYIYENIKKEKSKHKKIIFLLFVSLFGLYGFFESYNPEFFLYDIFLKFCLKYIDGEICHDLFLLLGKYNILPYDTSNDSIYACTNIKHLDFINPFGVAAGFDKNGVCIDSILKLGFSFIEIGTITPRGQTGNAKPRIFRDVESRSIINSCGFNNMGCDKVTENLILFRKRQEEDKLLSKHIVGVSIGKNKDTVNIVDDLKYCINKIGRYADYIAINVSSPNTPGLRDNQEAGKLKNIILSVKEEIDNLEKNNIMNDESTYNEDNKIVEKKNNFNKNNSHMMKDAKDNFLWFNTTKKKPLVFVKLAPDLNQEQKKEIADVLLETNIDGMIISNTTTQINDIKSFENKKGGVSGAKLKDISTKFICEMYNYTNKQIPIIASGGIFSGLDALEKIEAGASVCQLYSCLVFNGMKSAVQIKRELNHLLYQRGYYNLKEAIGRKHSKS

A short description of assay [5]: inhibition of PAO1 biofilm formation – strain PAO1, LB-PBS medium, absorbance 600 nm, primary screen (AID 1176). Note: test concentration not given here. The settings on record: P. aeruginosa PAO1 growth/biofilm, A600, 12 h; higher = more signal.
Assay [6] is described as follows: growth modulation of vineyard yeast isolate – strain RM11-1a, OD600, basal, 24 h, primary screen (AID 1177).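 Note: cultures grown under basal conditions with no added stressor; test concentration not given here.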 The settings on record: S. cerevisiae RM11-1a growth, OD600, 24 h; higher = more signal, called active from +8 up or from −8 down.
A short description of assay [7]: growth of efflux-deficient E. coli DRC39 – strain DRC39, OD650, 24 h, E. coli filamentation inducers, primary screen (AID 1178).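 Note: growth measured as culture turbidity by optical density at 650 nm; test concentration not given here.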 To be noted: E. coli DRC39 acrAB, higher = more signal, called active from +8 up or from −8 down.
Assay [8] is described as follows: growth of efflux-deficient E. coli DRC39 – strain DRC39, OD650, 48 h, E. coli filamentation inducers, primary screen (AID 1179).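 Note: screen aims at cell division blockers that make cells filament.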 The settings on record: E. coli DRC39 delta-acrAB growth, higher = more signal, called active from +8 up or from −8 down.
A short description of assay [9]: viability profiling in RPMI8226 myeloma cells – cell-based, resazurin fluorescence, basal, 24 h, PK04 Diversity Set, profiling panel (AID 1180).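 Note: RPMI8826 multiple myeloma cell line at 5000 cells per well; test concentration not given here.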 To be noted: higher = more signal.
Assay [10] concerns the target E3 ubiquitin-protein ligase XIAP (Homo sapiens) (UniProt P98170). As to the kind of experiment: small molecules binding XIAP protein – biophysical, small-molecule microarray, fluorescence 635 nm, primary screen (AID 1181).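 Note: score merges 667 nm emission and signal to noise over triplicate slides.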 The settings on record: higher = more signal.

Active and inactive are the calls of the source. Unless noted, the rule behind the calls is not given here.

Chain of E3 ubiquitin-protein ligase XIAP (Homo sapiens) (P98170 whole entry, looked up): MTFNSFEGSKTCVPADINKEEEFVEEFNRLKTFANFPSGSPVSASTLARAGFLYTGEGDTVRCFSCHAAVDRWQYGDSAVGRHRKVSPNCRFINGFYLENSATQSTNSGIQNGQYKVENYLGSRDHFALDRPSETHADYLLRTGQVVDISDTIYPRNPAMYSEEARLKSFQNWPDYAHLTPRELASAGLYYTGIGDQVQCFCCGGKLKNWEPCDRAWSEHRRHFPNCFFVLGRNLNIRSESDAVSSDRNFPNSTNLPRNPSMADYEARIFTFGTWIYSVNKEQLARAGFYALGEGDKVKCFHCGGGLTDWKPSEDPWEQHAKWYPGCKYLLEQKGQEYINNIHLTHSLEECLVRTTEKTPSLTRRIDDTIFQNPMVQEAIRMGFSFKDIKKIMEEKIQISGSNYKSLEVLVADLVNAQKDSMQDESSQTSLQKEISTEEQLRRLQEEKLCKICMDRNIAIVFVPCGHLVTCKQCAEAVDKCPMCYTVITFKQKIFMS

`CCCNC(=O)OC[C@H]1O[C@H](CCON=CC[C@@H]2C=C[C@H](OC(C)=O)[C@@H](COC(C)=O)O2)C=C[C@@H]1Oc1ccc(OC)cc1`: the z-score in assay [1] was 0.261; in assay [2], 1.4 (inactive); in [3], -0.387 (inactive); in assay [5] it was 0.0282 (inactive); in assay [6], 0.394 (inactive); in [7], 0.426 (inactive). Besides, the z-score was -0.371 (inactive) in [8] and 0.477 in assay [9]. For the same compound, the composite z-score in assay [4] is -0.584 (inactive); in assay [10], -0.128.
As to `CC1CC/C=C\[C@H]2OC34C=CCN(C(C)C)C(=O)[C@H]3N(CCCO)C(=O)[C@@H]4C2C(=O)O1` (stereo not given in full), the z-score in assay [1] was 0.49; in assay [2], -0.404 (inactive); in [3], 0.48 (inactive); in assay [5] it was -0.91 (inactive); in [6], -0.467 (inactive); in assay [7] it was 1.05 (inactive). The results for the z-score in assay [8] and in assay [9] were 0.634 (inactive) and 0.817, respectively. Also, the figures for the composite z-score in assay [4] and in assay [10] were 0.395 (inactive) and 0.0131, respectively.
Take `CC(C)CON=C1C[C@@H](O)[C@@H](O)[C@@H]2[C@@H]3C(=O)N(C[C@@H]4CCCO4)C(=O)[C@@H]3CC[C@H]12`: the z-score was 0.511 in assay [1]; -0.138 (inactive) in assay [2]; -0.594 (inactive) in assay [3]; 0.884 (inactive) in assay [5]; -0.776 (inactive) in assay [6]; -0.353 (inactive) in [7]. In addition, the z-score in assay [8] was 0.0723 (inactive); in assay [9] it was 0.139. The results for the composite z-score in [4] and in assay [10] were -0.849 (inactive) and -0.174, respectively.
`CC(C)CON=C1[C@H]2CCn3c(=O)n(-c4ccccc4)c(=O)n3[C@H]2[C@H](O)[C@@H]2O[C@H]12`: the z-score in [1] was -0.771; in assay [2], -0.813 (inactive); in assay [3] it was -1.21 (inactive); in [5] it was -0.225 (inactive); in [6] it was 0.0254 (inactive); in assay [7], 0.276 (inactive). Moreover, the z-score was 0.596 (inactive) in assay [8] and -0.822 in assay [9]. In addition, the composite z-score was -0.422 (inactive) in assay [4] and -0.032 in assay [10].
As for `CC(CCN1CCCCc2nc(C)c(C)cc21)=NOC(C)CN1CCCc2nc(C)c(C)cc21` (stereo not given), the z-score is -0.0636 in [1]; -0.0975 (inactive) in [2]; -0.542 (inactive) in [3]; 1.03 (inactive) in assay [5]; 0.325 (inactive) in assay [6]; 0.529 (inactive) in assay [7]. In addition, the z-score was -0.936 (inactive) in [8] and -0.0794 in [9]. In addition, the composite z-score in assay [4] is 0.333 (inactive); in [10], 1.56.
Regarding `COCCOC(=O)N1C(=O)[C@@]2(c3cc(C#CC4(O)CCCCCC4)ccc31)[C@H](c1ccc(OCCO)cc1)N1[C@H](c3ccccc3)[C@H](c3ccccc3)OC(=O)[C@H]1[C@@H]2C(=O)NC[C@H](O)c1ccccc1`, the z-score was -0.259 in assay [1]; 0.685 (inactive) in assay [2]; -0.596 (inactive) in [3]; 1.91 (inactive) in [5]; 2.62 (inactive) in assay [6]; 0.393 (inactive) in [7]. Moreover, the z-score was 0.0869 (inactive) in [8] and 0.406 in [9]. The composite z-score in assay [4] is 1.74 (inactive); in assay [10], -0.16.
Regarding `COc1ccc([Si](C)(C)[C@H]2[C@H](CC(=O)N3CCC[C@H]3CO)O[C@@]3(C(=O)N(Cc4cccc(N5C(=O)COc6ccccc65)c4)c4ccccc43)[C@@H]2C)cc1`, the z-score in [1] was -0.58; in assay [2] it was -1.16 (inactive); in assay [3], -0.986 (inactive); in assay [5] it was 1.85 (inactive); in assay [6], -1.74 (inactive); in assay [7], 1.21 (inactive). Besides, the z-score in assay [8] was 1.32 (inactive); in [9] it was -0.524. Moreover, the composite z-score in assay [4] is -3.33 (inactive); in assay [10], -0.0795.
`CO[C@H]1COC(=O)[C@@H]2CCCN2C(=O)CC=C[C@@H](C)[C@H](OC)COC(=O)CC=C[C@@H]1C`: the z-score in assay [1] is 0.233; in assay [2] it was -1.16 (inactive); in [3], 0.89 (inactive); in [5] it was 0.696 (inactive); in [6], -2.08 (inactive); in assay [7], 1.04 (inactive). Besides, the z-score in assay [8] is 0.375 (inactive); in assay [9], -0.395. Besides, the composite z-score in [4] is -0.652 (inactive); in assay [10] it was -0.137.
Turning to `C=CCC(OC(C)=O)[C@@H]1[C@@H](N(Cc2cc3ccccc3o2)C(=O)Cc2ccc(F)cc2)c2cc(OCCCO)ccc2N1C(=O)Cc1ccc(OC)cc1` (stereo not given in full), the z-score in [1] was 0.217; in [2], -0.449 (inactive); in assay [3], 0.301 (inactive); in assay [5], 0.632 (inactive); in [6] it was -0.711 (inactive); in [7] it was -0.201 (inactive). In addition, the z-score was -0.416 (inactive) in assay [8] and -0.115 in assay [9]. The composite z-score in assay [4] was -1.66 (inactive); in assay [10], 0.0769.
With `CCc1cc2c(nc1CC)CCN(CCC(C)=NOC(C)CN1CCCc3nc(C)c(C)cc31)C2` (stereo not given), the z-score was -0.644 in [1]; -0.822 (inactive) in assay [2]; -0.845 (inactive) in assay [3]; 0.429 (inactive) in assay [5]; -0.173 (inactive) in assay [6]; 0.278 (inactive) in assay [7]. Also, the z-score in assay [8] was -1.71 (inactive); in [9] it was -0.615. Moreover, the values for the composite z-score in [4] and in assay [10] were 0.244 (inactive) and 1.13, respectively.
Turning to `CCOC(=O)NN=C1C[C@@H](O)[C@@H](O)[C@@H]2[C@@H]3C(=O)N(C(C)(C)C)C(=O)[C@@H]3CC[C@@H]12`, the z-score was -0.119 in [1]; 0.381 (inactive) in assay [2]; -0.387 (inactive) in [3]; -0.495 (inactive) in assay [5]; -1.23 (inactive) in assay [6]; -0.654 (inactive) in assay [7]. Further, the values for the z-score in [8] and in assay [9] were -0.0961 (inactive) and -0.559, respectively. The values for the composite z-score in [4] and in assay [10] were 0.0062 (inactive) and 0.167, respectively.
With `COC(=O)CC=C[C@H](C)[C@@H](OCc1ccccc1Br)C(C)C`, the z-score in assay [1] was -0.285; in assay [2], -0.553 (inactive); in assay [3], -2.19 (inactive); in assay [5], 0.274 (inactive); in assay [6] it was -0.158 (inactive); in assay [7] it was 0.824 (inactive). Besides, the values for the z-score in assay [8] and in assay [9] were 0.661 (inactive) and -1.89, respectively. In addition, the figures for the composite z-score in assay [4] and in [10] were -0.216 (inactive) and 0.157, respectively.
Turning to `CCCCCCc1nc(CCCc2cc3c(c(CCCCCC)n2)[Si](C(C)C)(C(C)C)O[C@H]3c2ccccc2)cc2c1[Si](C(C)C)(C(C)C)O[C@H]2c1ccccc1`, the z-score in assay [1] is 0.0054; in [2], 1.33 (inactive); in assay [3] it was -0.582 (inactive); in [5], 0.0793 (inactive); in assay [6], -0.879 (inactive); in [7], -0.631 (inactive). The z-score in assay [8] was -0.981 (inactive); in [9] it was -0.465. Besides, the values for the composite z-score in assay [4] and in assay [10] were -0.347 (inactive) and -0.117, respectively.
As to `O=C1[C@H]2[C@H]3[C@H](O)[C@H](O)CC(=NOCc4ccccc4)[C@@H]3CC[C@H]2C(=O)N1Cc1ccccc1`, the z-score in assay [1] is 1.38; in [2], -0.148 (inactive); in [3] it was 0.85 (inactive); in assay [5] it was -0.377 (inactive); in assay [6], -0.118 (inactive); in assay [7] it was 0.16 (inactive). Moreover, the z-score in assay [8] is 0.71 (inactive); in assay [9] it was 1.17. For the same compound, the composite z-score in assay [4] is -0.0807 (inactive); in [10], 0.0512.
In the case of `CN(C)C(=O)[C@@]1(Cc2ccccc2)N=C(c2ccc(OCCCO)cc2)O[C@H]1c1ccccc1CN=[N+]=[N-]`, the z-score in assay [1] was -0.412; in assay [2] it was -0.618 (inactive); in assay [3], -1.23 (inactive); in [5], 0.535 (inactive); in assay [6], -0.112 (inactive); in assay [7] it was -0.0193 (inactive). Also, the z-score in assay [8] was -0.139 (inactive); in assay [9], -1.23. Moreover, the figures for the composite z-score in assay [4] and in assay [10] were 0.519 (inactive) and 0.215, respectively.
In the case of `CC(=O)OC[C@H]1O[C@H](CCON=C(C)CCC(=O)OC[C@H]2O[C@H](C#Cc3ccccc3)C=C[C@@H]2Oc2ccc(C)cc2)C=C[C@@H]1OC(C)=O`, the z-score in assay [1] was -0.508; in [2] it was 0.511 (inactive); in [3], -0.795 (inactive); in assay [5], 0.405 (inactive); in assay [6], 0.661 (inactive); in [7], 0.674 (inactive). The z-score in assay [8] was 0.59 (inactive); in assay [9] it was -0.31. In addition, the composite z-score was -0.84 (inactive) in assay [4] and -0.241 in assay [10].
Take `Cc1cc2c(nc1C)CCCN2CC(O)CN1CCN(C)CC1` (stereo not given): the z-score is -0.406 in assay [1]; -0.428 (inactive) in [2]; -0.709 (inactive) in assay [3]; 1.02 (inactive) in assay [5]; -0.185 (inactive) in assay [6]; -0.233 (inactive) in [7]. In addition, the values for the z-score in [8] and in assay [9] were -0.125 (inactive) and -0.0252, respectively. Further, the composite z-score was -1.14 (inactive) in assay [4] and 1.64 in [10].
